DT40 TDP1 CPT = qHTS for Inhibitors of human tyrosyl-DNA phosphodiesterase 1 (TDP1): qHTS in cells in presence of CPT. chicken DT40 Tdp1-/-;hTDP1 cells + 20 nM CPT, ATP luminescence, 48 h. Potency, µM (series often up to 46.2 µM), without a hit: at the highest dose activity change, negative = growth inhibition, hits mostly inhibitors. actives 12% (n = 420,000). AID 686979, 2013; also: nearly all actives have a fitted effect of over 55% in size
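Cell growth measured by CellTiter-Glo luminescence after a minimum 48 h, 37 C compound exposure with 20 nM CPT in Tdp1-knockout DT40 cells stably expressing hTDP1, seeded 400/well; qHTS titration format.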
DT40 TDP1 no CPT = qHTS for Inhibitors of human tyrosyl-DNA phosphodiesterase 1 (TDP1): qHTS in cells in absence of CPT. actives 15% (n = 420,000). Potency, µM (highest dose often 46.2 µM), for inactives: at the top dose activity change, negative = growth inhibition, hits mostly inhibitors. AID 686978, 2013. DT40 Tdp1-/- hTDP1 cells, no CPT, ATP luminescence, 48 h; also: nearly all actives have a fitted effect of over 55% in size
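Growth of hTDP1-complemented DT40 Tdp1-knockout cells is measured by ATP luminescence after at least 48 hr compound exposure at 37 °C, with DMSO substituting for the 20 nM CPT used in the parallel screen.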
KB-3-1 tox = qHTS assay for MDR1-selective chemotherapeutics: Primary screen using the parental adenocarcinoma cell KB-3-1; KB-3-1 viability, CellTiter-Glo ATP luminescence, 72 h; Potency, µM (highest dose often 46.1 µM), hits mostly cytotoxic; actives 1.4% (n = 400,000); AID 1347075, 2019; also: nearly all actives have a fitted effect of over 60% in size
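Screening of KB-3-1 cells (DMEM, 10% FBS, phenol-red free) ran from lowest to highest compound concentration; after 72 h at 37 °C viability was read luminescently and curves fitted.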
KB-V1 MDR tox = qHTS assay for MDR1-selective chemotherapeutics: Primary screen using the drug-selected MDR subline cells KB-V1 | KB-V1 MDR cells viability, CellTiter-Glo, 72 h | Potency, µM (series often up to 46.1 µM), most hits filed as cytotoxic | AID 1347076, 2019 | actives 3.4% (n = 400,000); also: nearly all actives have a fitted effect of over 60% in size
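Cells of the MDR subline KB-V1 are plated, dosed with compound at multiple concentrations, and incubated 72 h at 37 degrees C; CellTiter-Glo is then added and luminescence read after 10 min.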
HT1080-NT tox = qHTS for induction of synthetic lethality in tumor cells producing 2HG: qHTS for the HT-1080-NT fibrosarcoma cell line; HT-1080-NT fibrosarcoma viability, CellTiter-Glo ATP luminescence, 48 h; Potency, µM (series often up to 46.1 µM), for inactives: at the highest dose activity, negative = less viability, most hits filed as cytotoxic; actives 1.6% (n = 360,000);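 also: NT is the 2HG producing partner of a matched IDH1 knockdown line; 0% = DMSO-treated cells and -100% = media-only wells without cells; nearly all actives have a fitted effect of over 55% in size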
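Read-out is CellTiter-Glo luminescence after 10 minutes at room temperature, following 48 hours' compound treatment of HT-1080-NT cells (750 cells/well, RPMI, 5% FBS, 37 degrees C).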
HT1080 IDH1KD tx = qHTS for induction of synthetic lethality in tumor cells producing 2HG: qHTS for the HT-1080-IDH1KD cell line; HT-1080 IDH1 knockdown viability, ATP luminescence, 48 h; Potency, µM (highest dose often 46.1 µM), for the others: at the top dose activity, negative = toxicity, actives largely listed as cytotoxic; actives 2% (n = 360,000); AID 686971, 2013;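 also: 0% = DMSO wells and -100% = cell-free medium wells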
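After a 2 h attachment period, IDH1KD HT-1080 cells took pin-transferred compound for 48 h at 37 °C; ATP-based luminescence after 10 min room-temperature reagent incubation reported viability.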
An asterisk follows results filed as active; [ ] = dose if it differs, or a comment. Most compounds without a hit are left out; they make up all but 19% or so of the library. Calls follow the shape of the dose curve; as a rule, active = well fitted curve in the direction sought with a large enough effect; inconclusive = small, poorly fitted or top-dose-only effect, or another doubt; inactive = no such curve, though single readings can be large; an effect the other way counts as inactive or inconclusive. Unless noted, % is scaled to controls: 0 for no effect and ±100 for the full control effect; potency is read from the fitted curve at half-maximal effect.

Results for CSC1=C(C#N)C(=O)NC(c2ccccc2O)S1 (centres undefined) ?
DT40 TDP1 CPT: -16.2%; DT40 TDP1 no CPT: -19.3%; KB-3-1 tox: inactive; KB-V1 MDR tox: inactive; HT1080-NT tox: 19.3%; HT1080 IDH1KD tx: 14.1%

What do the screens show for `CC(=O)c1nc2ccccc2n1CCc1ccccc1`?
DT40 TDP1 CPT: -28.9%; DT40 TDP1 no CPT: -19.8%; KB-3-1 tox: inactive; KB-V1 MDR tox: inactive; HT1080-NT tox: 9.9%; HT1080 IDH1KD tx: 7.9%

How did Nc1ccn(CCCNC2CCN(Cc3ccccc3)CC2)c(=O)n1 do in these assays?
DT40 TDP1 CPT: 4.5%; DT40 TDP1 no CPT: 4.2%; KB-3-1 tox: inactive; KB-V1 MDR tox: inactive; HT1080-NT tox: 0.0%; HT1080 IDH1KD tx: -0.1%

How did Cc1ccccc1C(=O)Nc1nnc(S(=O)(=O)N2CCc3ccccc32)s1 do in these assays?
DT40 TDP1 CPT: 10.1%; DT40 TDP1 no CPT: inconclusive; KB-3-1 tox: inactive; KB-V1 MDR tox: inactive

How did COCCCn1c(=O)/c(=C\c2ccccc2OC(C)C)s/c1=C(/C#N)C(=O)Nc1ccc(C(=O)O)cc1 do in these assays?
DT40 TDP1 CPT: inconclusive; DT40 TDP1 no CPT: 14.6µM*; KB-3-1 tox: inactive; KB-V1 MDR tox: inactive; HT1080-NT tox: -12.4%; HT1080 IDH1KD tx: -21.0%

Results for Cc1ccc(NC(=O)C(Cc2ccccc2)NS(=O)(=O)c2ccc3c(c2)CCC(=O)N3)cc1 (centres undefined) ?
DT40 TDP1 CPT: 2.2%; DT40 TDP1 no CPT: -44.2%; KB-3-1 tox: inactive; KB-V1 MDR tox: inconclusive

How did Cc1ccc2c(COC(=O)C34CC5CC(CC(C5)C3)C4)cc(=O)oc2c1 do in these assays?
DT40 TDP1 CPT: inconclusive; DT40 TDP1 no CPT: inconclusive; KB-3-1 tox: inactive; KB-V1 MDR tox: inactive; HT1080-NT tox: 14.5%; HT1080 IDH1KD tx: 21.0%

What do the screens show for `CC(C)Cc1nn2c(=O)cc(COC(=O)c3ccc(NC(=O)CCc4ccccc4)cc3)nc2s1`?
DT40 TDP1 CPT: 0.8%; DT40 TDP1 no CPT: -20.7%

What do the screens show for `CC(C)(C)NC(=O)Cn1c(SCC(N)=O)nc2ccccc21`?
DT40 TDP1 CPT: 25.9µM*; DT40 TDP1 no CPT: inconclusive; KB-3-1 tox: inactive; KB-V1 MDR tox: inactive; HT1080-NT tox: 6.7%; HT1080 IDH1KD tx: 3.5%

What do the screens show for `COc1ccc(C2=NS(=O)(=O)N(C)C(C(=O)Nc3ccc(C)cc3)=C2)cc1`?
DT40 TDP1 CPT: inconclusive; DT40 TDP1 no CPT: 20.6µM*; KB-3-1 tox: inactive; KB-V1 MDR tox: inconclusive; HT1080-NT tox: -16.0%; HT1080 IDH1KD tx: -12.6%

What do the screens show for `CN(CC(=O)Nc1ccc(F)c(F)c1F)C(=O)Cc1ccc2c(c1)OCCO2`?
DT40 TDP1 CPT: -17.7%; DT40 TDP1 no CPT: -15.2%; KB-3-1 tox: inactive; KB-V1 MDR tox: inactive; HT1080-NT tox: 1.8%; HT1080 IDH1KD tx: 0.5%

What do the screens show for `COc1ccc(C(C(=O)NCc2ccccc2)n2c(-c3ccccn3)nc3ccccc32)cc1` (centres undefined)?
DT40 TDP1 CPT: 16.4µM*; DT40 TDP1 no CPT: inconclusive; KB-3-1 tox: inconclusive; KB-V1 MDR tox: inconclusive; HT1080-NT tox: inconclusive; HT1080 IDH1KD tx: inconclusive

Results for CCn1nccc1C(=O)Nc1nc2ccccc2n1CCN1CCCCC1 ?
DT40 TDP1 CPT: 35.5µM*; DT40 TDP1 no CPT: inconclusive; KB-3-1 tox: inactive; KB-V1 MDR tox: inactive; HT1080-NT tox: -4.6%; HT1080 IDH1KD tx: -18.4%

Results for CCOc1ccccc1CNC(=O)c1ccc(N2Cc3ccccc3Oc3ncccc32)s1 ?
DT40 TDP1 CPT: inconclusive; DT40 TDP1 no CPT: 14.6µM*; KB-3-1 tox: inactive; KB-V1 MDR tox: inactive

How did CCCCCCC[N+](CC)(CC)CCCCc1ccc(Cl)cc1 do in these assays?
DT40 TDP1 CPT: 0.651µM*; DT40 TDP1 no CPT: 0.206µM*; KB-3-1 tox: inconclusive; KB-V1 MDR tox: inactive; HT1080-NT tox: 6.51µM*; HT1080 IDH1KD tx: 6.51µM*

Results for CCCNC(=O)c1ccc2c(c1)N=C(C)c1c(C)ccc(C)c1S2 ?
KB-3-1 tox: 0.82µM*; KB-V1 MDR tox: inconclusive

What do the screens show for `Nc1ncc(-c2ccccc2)c(-c2ccc(O)cc2O)n1`?
DT40 TDP1 CPT: -6.9%; DT40 TDP1 no CPT: inconclusive; KB-3-1 tox: inconclusive; KB-V1 MDR tox: inconclusive; HT1080-NT tox: inconclusive; HT1080 IDH1KD tx: inconclusive

What do the screens show for `Cc1cc(C)c2c(=O)cc(C(=O)NCCc3ccc(S(N)(=O)=O)cc3)oc2c1`?
DT40 TDP1 CPT: 5.3%; DT40 TDP1 no CPT: -11.2%; KB-3-1 tox: inactive; KB-V1 MDR tox: inconclusive

What do the screens show for `O=C(Oc1ccccc1)c1cccc2cccc(C(=O)Oc3ccccc3)c12`?
DT40 TDP1 CPT: inconclusive; DT40 TDP1 no CPT: 20.6µM*; KB-3-1 tox: inactive; KB-V1 MDR tox: inconclusive; HT1080-NT tox: -15.2%; HT1080 IDH1KD tx: -1.5%

How did CCCCC(=O)Nc1ccc(NC(=O)c2ccc([N+](=O)[O-])cc2Cl)cc1OC do in these assays?
DT40 TDP1 CPT: inconclusive; DT40 TDP1 no CPT: -26.8%; KB-3-1 tox: inactive; KB-V1 MDR tox: inactive; HT1080-NT tox: inconclusive; HT1080 IDH1KD tx: -8.1%

What do the screens show for `O=C(COc1ccc([N+](=O)[O-])cc1)NCC1(N2CCOCC2)CCCCC1`?
DT40 TDP1 CPT: -28.6%; DT40 TDP1 no CPT: inconclusive

Results for O=C(Nc1cccc(NC(=O)c2ccc(-c3ccc(Br)cc3)o2)c1)c1ccco1 ?
DT40 TDP1 CPT: inconclusive; DT40 TDP1 no CPT: 13µM*; KB-3-1 tox: inactive; KB-V1 MDR tox: inactive; HT1080-NT tox: -22.9%; HT1080 IDH1KD tx: inconclusive

How did COc1ccccc1CCC(=O)N1CCOc2c(cc(-c3cnc4ccccc4c3)cc2OC)C1 do in these assays?
DT40 TDP1 CPT: 14.8%[9.04 µM]; DT40 TDP1 no CPT: -21.6%

What do the screens show for `Cc1c(Cl)cccc1NC(=O)CSCC(N)=O`?
DT40 TDP1 CPT: -2.2%; DT40 TDP1 no CPT: -5.0%; KB-3-1 tox: inactive; KB-V1 MDR tox: inactive; HT1080-NT tox: 3.2%; HT1080 IDH1KD tx: -0.6%

Assay outcomes deposited in PubChem BioAssay by National Center for Advancing Translational Sciences (NCATS).
